Among all 69,000 compounds or so, about 8,600 (12%) showed an effect of 50% or more. Shown is part of a subset that was picked to be rich in strong results.

The subject of the experiment is Plasmodium berghei. In words: Screen against P. berghei liver stage (PbLuc), transformed with Luciferase, at 10uM. The format is functional, HepG2. The following applies: tested at 10 uM.
Turning to `COc1cc(N2CC[C@@H]3O[C@@H](C(=O)NC(C)C)C[C@@H]32)ncn1`, the INHIBITION amounted to -4.32%.
As for `CC(C)CSCCCNC(=O)C1CCOC1` (stereo not given), the figure is 33.7%.
As for `Cc1nc[nH]c1CN1C[C@H]2CC[C@@H](C1)N(C(=O)CCNS(C)(=O)=O)C2`, the figure is 26.8%.
As for `Cc1cc(C)c(C(=O)N2CCC3(CCCNC3)C2)cc1C` (stereo not given), the figure is -35.8%; as for `CC(=O)c1c(C)nn(S(=O)(=O)c2ccc(F)cc2)c1C`, 53.8%.
On to `COc1cccc(CNCc2nnc3n2CC(C(F)(F)F)CC3)c1` (stereo not given), for which the INHIBITION turned out to be 45.1%.
As for `CC(CC#N)NC(=O)c1cc(Br)c2c(c1)OCCO2` (stereo not given), the figure is 12.7%.
In the case of `COc1cccc(-c2noc3c2CN(c2ncnc4c2CCC4)CC3)c1`, the INHIBITION is reported as 89.6%.
As for `CN(CCC(O)c1ccccc1)Cc1nc(-c2ccccc2)no1` (stereo not given), the figure is 62.9%; as for `Cc1cc(O)ccc1-c1cc(-c2cnn(C)c2C2CC2)c(C#N)c(N)n1`, 87.9%; as for `CN(Cc1ccc2c(c1)OCCO2)C(=O)NCCc1cnn(C)c1`, 47.6%.
In the case of `CN(CC1CCCCO1)c1nc(-c2cccnc2)nc2c1CCNC2` (stereo not given), the INHIBITION was 72.3%.
On to `CCS(=O)(=O)N1CCC[C@]2(C(=O)N(C)C)CN(c3ncccn3)C[C@@H]2C1`, for which the INHIBITION is on record as -47.6%.
To `COc1cccc(CN2CCCCC2CN2CCOCC2)c1F` (stereo not given) belongs 60.4%; to `CCc1nnc(CNC2CCc3nc(C(C)C)nn3C2)o1` (stereo not given), -19.4%.
On to `O=C(CN(Cc1ccccc1)CC1CCOCC1)Nc1nccs1`, for which the INHIBITION came out at -1.53%.
`COCCC(=O)N1CCN(CC2CC2)c2ncccc2C1`: the INHIBITION was 55.7%.
To `COc1c(C2CCCN2C(=O)c2cnc[nH]2)c(C)nn1C` (stereo not given) belongs 29.2%; to `NC(=O)CN(C(=O)C1Cc2cc(Cl)ccc2O1)C1CCCC1` (stereo not given), 6.83%.
With `CCC(=O)N1CCN(C(=O)Cn2cccn2)CC1`, the INHIBITION was 27.45%.
To `Cc1ccc(-c2nc(CN(C)C3CCS(=O)(=O)C3)cs2)o1` (stereo not given) belongs 57.7%.
As for `Cc1ccc(F)c2c1CCCN2C(=O)c1cn(CC(=O)N(C)C)nn1`, the figure is 29.1%.
`NC(=O)C1(Cc2ccc(-c3ccccc3)cc2)CCCNC1` (stereo not given): the INHIBITION is listed as -0.232%.
Turning to `COCC1c2c(cnn2C)CCN1Cc1ccc(C)o1` (stereo not given), the INHIBITION was 34.4%.
To `CNC(=O)CCNC(=O)CCc1c(C)nc2cc(O)nn2c1C` belongs 29.2%; to `Cc1nccc(N[C@H]2CN(CC(C)(C)N3CCOCC3)C[C@@H]2C2CC2)n1`, -10.6%.
To `CN(C)C(=O)[C@H]1CCS(=O)(=O)[C@@H]2CN(c3ncc(F)cn3)C[C@H]12` belongs 54.8%.
As for `O=C(CC1CC1)N1C[C@@H]2CN(c3ccccc3)C(=O)[C@@H]2C1`, the figure is -15.9%.
With `CCn1ncc(S(=O)(=O)N[C@@H]2CC[C@@H](n3ccnc3)[C@@H]2O)c1C`, the INHIBITION was determined as 4.65%.
Turning to `Clc1ccc(CN2CCc3c(ncn3C3CC3)C2)c2ncccc12`, the INHIBITION is 66.3%.
To `CN(C)C(=O)[C@H]1C[C@H]2OCC[C@H]2N(CCOc2ccc(Cl)cc2)C1` belongs 1.48%.
As for `O=C(NCc1ccccn1)[C@@H]1CC[C@@H]2[C@@H](CCN2c2ncc(F)cn2)O1`, the figure is 40.4%; as for `CN(C)C(=O)N1CCc2c(COCC3CC3)cncc2C1`, 59%; as for `Cc1noc(C)c1C(=O)N1Cc2ncn(C)c2C(COCC(C)C)C1` (stereo not given), 36.7%.
Take `CCN(CC)CC1CN(Cc2nccs2)Cc2nccn2C1` (stereo not given): the INHIBITION is reported as -42.8%.
Turning to `CN(C)CC1COCCN1C(=O)c1ccccc1C(=O)c1ccccc1` (stereo not given), the INHIBITION is recorded as 22.6%.
On to `COCCC1(CNC(=O)Nc2ccc(-n3ccnn3)cc2)CCC1`, for which the INHIBITION amounted to -12.2%.
For `CC(C)CN1C(=O)c2ccc(C(=O)NCCc3c[nH]cn3)cc2C1=O`, the INHIBITION came out at 24.5%.
With `Cc1csc(N2CCCN(C(=O)Cn3cncn3)CC2)n1`, the INHIBITION is -52.5%.
As for `CCCn1cc(NC(=O)c2ccncc2)ccc1=O`, the INHIBITION is 50.8%.
As for `CCN(CC)c1ccc(CNC(=O)C2(C)CCOCC2)cc1F`, the figure is -37.1%; as for `O=C1[C@H]2CN(S(=O)(=O)C3CC3)C[C@H]2CN1Cc1cccnc1`, 15.4%; as for `CCc1nc(C)cn1C(=O)Nc1ccccc1`, 48.6%.
On to `CCCc1nc(C)c(C(=O)NCCn2nc3ccccn3c2=O)s1`, for which the INHIBITION stood at 52.8%.
As for `Cc1nn(C)c(C)c1C1CCCN1C(=O)c1nccnc1N` (stereo not given), the figure is 12.7%; as for `O=C(CCc1c(F)cccc1F)NS(=O)(=O)c1ccc2c(c1)OCCO2`, 0.914%.
To `Cc1cc(CN2CCN(C(=O)c3ccc(=O)n(C)c3)CC2)no1` belongs 7.19%; to `O=c1[nH]ncc(NCCOc2ccc3c(c2)CCC3)c1Cl`, 77.1%.
To `O=C(NCC1CC1)[C@@H]1C[C@@H]2CCN(Cc3ccccc3)C[C@H]2O1` belongs 0.618%; to `Cc1cc(C)cc(-c2cccc(CC3(C(=O)O)CCOCC3)c2)c1`, 38.7%.
In the case of `O=C1CCC2(CCC(NCc3ccsc3)CC2)N1Cc1ccccc1` (stereo not given), the INHIBITION is listed as 29.7%.
Take `Cc1nn(C)c(C)c1NC(=O)c1cccc(CN2CC[C@H](O)C2)c1`: the INHIBITION is given as 56.6%.
As for `Cc1nc(-c2ccccc2)n(CC(=O)NC2CCCC2)n1`, the figure is 7.27%; as for `CN(Cc1cnn(C)c1)C(=O)c1ccnc(OC2CCC2)c1`, 46.4%.
To `C=C(C)CN1CCCC(CNS(C)(=O)=O)C1` (stereo not given) belongs 12%.
To `COc1cc(C(=O)NC(CC(=O)O)c2cccs2)cc(Cl)c1OC` (stereo not given) belongs 18.6%; to `Cc1nnc(NC(=O)NCc2ccc(F)cc2)s1`, -162%; to `COc1cccc(-n2nc(C(C)=O)c(C(C)=O)c2C)c1`, -17%.
As to `Cc1nn2cccnc2c1C(=O)NCc1ccccc1OCC1CC1`, the INHIBITION is 18.3%.
As for `Cc1cc(C)n2c(CCCNS(=O)(=O)c3ccc(F)cc3)nnc2n1`, the figure is 15.4%; as for `COC(=O)C(C)(C)S(=O)(=O)c1ccc(Br)cc1`, -1.15%.
As for `CC(=O)Nc1nc(C2CCN(C(=O)c3cncs3)CC2)cs1`, the figure is 48.6%; as for `CCN(CC1CCCO1)C(=O)Nc1cccc(N2CCOCC2)c1` (stereo not given), 54.4%.
Regarding `O=C(O)c1ccnc(SCC(=O)c2ccccc2)c1`, the INHIBITION is 9.55%.
With `Cn1nnc2c1CCN(Cc1ccoc1)C2COCc1ccccc1` (stereo not given), the INHIBITION is reported as -6.39%.
On to `Cc1ccc(NC(=O)NCC2(N3CCOCC3)CCSC2)c(C)c1` (stereo not given), for which the INHIBITION amounted to 74.2%.
Consider `Cc1cc(=O)n(CCNS(=O)(=O)c2ccc(F)c(Cl)c2)cn1`, for which the INHIBITION is 29.7%.
To `O=C(CN1C(=O)CCC1=O)NCC1(O)CCc2ccccc21` (stereo not given) belongs 5.58%.
As for `Cc1ncsc1C(=O)Nc1ccccn1`, the INHIBITION was 25.2%.
As for `COCCN1C(=O)C2(CCC(C(=O)Nc3ccc(C)cc3)CC2)N=C1C` (stereo not given), the figure is 31.4%; as for `COc1ccc(C(=O)N2C[C@@H](O)[C@H](NCc3ncccc3C)C2)cc1`, 31.45%; as for `Cc1ncn(CCNC(=O)Nc2ccc(F)c(Cl)c2)c(=O)c1C`, 20.9%.
As for `Cc1ccccc1-c1noc(CN2CCn3c(nnc3C3CC3)C2)n1`, the figure is 55.9%; as for `Cc1cccc(C(=O)N2CCCN(CCCSCC#N)CC2)c1`, 59.2%; as for `Cc1c(Br)c(C(F)(F)F)nn1C(C)C(=O)O` (stereo not given), 8.49%.
For `CCc1cc(C(=O)N2CCCC(c3[nH]ncc3S(C)(=O)=O)C2)no1` (stereo not given), the INHIBITION is recorded as 24.8%.
Take `CN(C)C(=O)[C@H]1C[C@H]2OCC[C@H]2N(Cc2ccc3c(c2)OCO3)C1`: the INHIBITION came out at 28.7%.
As for `Cc1cccc(NC(=O)[C@@H]2CCCN2CC(=O)Nc2ccccc2)n1`, the figure is 76.5%.
Regarding `O=C(c1ccc2c(c1)CCC2)N1CCn2ncnc2C1`, the INHIBITION is on record as 40.4%.
To `COC(=O)NCC(=O)N1CCCC(c2ncc[nH]2)C1` (stereo not given) belongs 15.2%.
With `Cn1c(CN2CCCCC2)nnc1C1CCCN(c2ccncc2F)C1` (stereo not given), the INHIBITION is listed as -2.43%.
Turning to `Cc1nc2[nH]cnc(Nc3cc(C)n(C)n3)c-2n1`, the INHIBITION stood at -6.42%.
Regarding `CCN(CC)C(=O)Cn1cc(C(=O)NCCCc2scnc2C)nn1`, the INHIBITION was found to be 56.3%.
As for `Cc1ccc(NS(=O)(=O)c2cnn(Cc3ccccc3)c2)c(C(=O)O)c1`, the figure is 51.6%.
To `CCOc1ccccc1N1CCN(c2nnc(C)o2)CC1` belongs 7.4%; to `O=C(NCC1CCOC1)c1ccc(-c2ccccc2)[nH]c1=O` (stereo not given), -26.6%; to `CCC(CC)S(=O)(=O)NC(=O)c1ccc2c(c1)ncn2C`, 5.11%.
As to `O=C(CCN1CCCC1)Nc1c2c(cc3c1CCC3)CCC2`, the INHIBITION stood at 6.29%.
Consider `O=C(c1ccncc1F)N1C[C@@H]2CC[C@H]1CN(Cc1cccnc1)C2`, for which the INHIBITION was determined as 22.7%.
To `Cc1cc(C)n(CCC(=O)N2CCCC(c3cc(C(N)=O)[nH]n3)C2)n1` (stereo not given) belongs 16.8%.
Consider `CCn1cnnc1CNC(=O)c1cc(F)ccc1OC`, for which the INHIBITION is recorded as 29.7%.
As for `Cc1ccc(CN2CC[C@H]3CO[C@H](CN4CCCC4)[C@H]3C2)o1`, the figure is 7.7%; as for `COc1ccc(OC)c(C(O)CNC(=O)Nc2cccnc2OC)c1` (stereo not given), 17.4%.
For `c1cnn([C@@H]2CN(Cc3nccs3)[C@@H]3CCCO[C@@H]32)c1`, the INHIBITION is listed as 63.5%.
`COc1cc(CNCCc2cnn(C)c2)cc(OC)c1OC`: the INHIBITION was determined as 31.55%.
As for `Cc1nc(CN2CCC3(CCN(C(=O)c4ccoc4C)CC3)C2)cs1`, the INHIBITION turned out to be 66.2%.
As for `CCCc1nc(C)cc(NCCc2nnc(N)s2)n1`, the figure is -16.9%; as for `CCS(=O)(=O)N1CCC(NC(=O)c2ccccc2O)CC1`, -33.32%; as for `NC1(CN2CCOCC2)CCCCC1`, 8.12%.
As for `CCc1nn(C)c(Cl)c1CN1CCC(c2cc(O)nc(C)n2)CC1`, the INHIBITION is on record as 3.96%.
As for `O=C(O)CC(NC(=O)CCCc1cccs1)c1ccc(F)cc1` (stereo not given), the figure is 18.4%; as for `O=C(NCc1cccnc1OCC(F)(F)F)N1CCOCC1`, 69.3%; as for `C=C(C)C(=O)N1CCC(C(=O)c2cc(C)cnc2N)CC1`, 68.8%.
To `CC(C)C(=O)NCCc1nc(-c2ccncc2)n[nH]1` belongs 28.2%; to `Cn1cc(Cl)cc1C(=O)N1CCC2(CCCN(CC3CCC3)C2=O)C1` (stereo not given), 19.5%; to `O=C(NCCN1CCCC1)c1cc2c(s1)CCN2C(=O)c1ccccc1`, -28%.
As for `CCCn1cc(CN2CCOCC2c2[nH]ncc2C)cn1` (stereo not given), the INHIBITION was 6.2%.
To `COCC1CC2(CCN(C(=O)c3occc3C)CC2)CN1C(C)C` (stereo not given) belongs 18.4%.
For the compound `CCC(=O)c1ccc(OCC(=O)N(C)C(C)c2ccon2)cc1` (stereo not given), the INHIBITION is listed as 20.6%.
Regarding `COCCCNC(=O)c1cc(OC)c2ccoc2c1`, the INHIBITION was -25.7%.

(Values after ChEMBL document CHEMBL4513216, “Probing the Open Global Health Chemical Diversity Library for Multistage-Active Starting Points for Next-Generation Antimalarials” (ACS Infect Dis, 2020).)
